Common to all, as to assay: DAPPL (digital affinity profiling via proximity ligation, sequencing); 10 mM Tris-HCl pH 7.5, 50 mM NaCl, 1 mM DTT, 4% glycerol, room temperature, 30 min; GST-TFs on glutathione beads, 16-mer random dsDNA library, 0.1% formaldehyde crosslink after washing; high values mean tight binding
One assay addresses T1, FEV (Homo sapiens, UniProt Q99581 1-238).
T1 sequence: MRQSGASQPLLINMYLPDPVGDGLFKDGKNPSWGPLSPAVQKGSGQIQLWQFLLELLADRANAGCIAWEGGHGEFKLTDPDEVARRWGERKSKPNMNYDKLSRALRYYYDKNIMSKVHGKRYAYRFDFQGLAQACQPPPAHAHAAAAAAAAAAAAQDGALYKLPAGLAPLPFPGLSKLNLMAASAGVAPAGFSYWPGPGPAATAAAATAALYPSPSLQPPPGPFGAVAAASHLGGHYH
The settings on record: protein: recombinant; tags: N-terminal GST; dsDNA, one strand shown. The procedure, abridged: (§1)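 Human transcription factors were made in yeast as GST fusions, captured on glutathione beads and barcoded with DNA. With a tag-only sample included, the pool was incubated with 200 nmole of a random double-stranded 16-mer DNA library in Tris/NaCl/DTT/glycerol buffer at room temperature for 30 min, then crosslinked with 0.1% formaldehyde after washing, ligated by proximity, amplified and sequenced. For binding signal, each hexamer's read frequency for a factor is divided by its frequency for the tag-only sample.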

The next assay deals with ETV5 (Homo sapiens, UniProt P41161 1-510). The settings on record: protein: recombinant; tags: N-terminal GST; dsDNA, one strand shown. The essentials:
as §1

Another assay addresses HSF1 (Homo sapiens, UniProt Q00613 1-529). The settings on record: protein: recombinant; tags: N-terminal GST; chain copies: 3; dsDNA, one strand shown. The essentials:
as §1

In another assay the target is T2, SPIC (Homo sapiens, UniProt Q8N5J4 1-248).
T2 sequence: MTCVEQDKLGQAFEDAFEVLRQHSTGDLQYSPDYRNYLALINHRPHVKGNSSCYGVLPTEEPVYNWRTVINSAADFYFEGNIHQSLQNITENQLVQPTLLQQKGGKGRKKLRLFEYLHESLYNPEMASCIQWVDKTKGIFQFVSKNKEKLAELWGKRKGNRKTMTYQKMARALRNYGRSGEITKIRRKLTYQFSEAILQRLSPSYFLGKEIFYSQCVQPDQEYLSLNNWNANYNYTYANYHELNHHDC
The settings on record: protein: recombinant; tags: N-terminal GST; dsDNA, one strand shown. The essentials: as §1

In the next assay the target is ELF4 (Homo sapiens, UniProt Q99607 1-663). To be noted: protein: recombinant; tags: N-terminal GST; dsDNA, one strand shown. The essentials: as §1
For another assay, the target named is T3, ELK4 (Homo sapiens, UniProt P28324-2 1-405).
T3 sequence: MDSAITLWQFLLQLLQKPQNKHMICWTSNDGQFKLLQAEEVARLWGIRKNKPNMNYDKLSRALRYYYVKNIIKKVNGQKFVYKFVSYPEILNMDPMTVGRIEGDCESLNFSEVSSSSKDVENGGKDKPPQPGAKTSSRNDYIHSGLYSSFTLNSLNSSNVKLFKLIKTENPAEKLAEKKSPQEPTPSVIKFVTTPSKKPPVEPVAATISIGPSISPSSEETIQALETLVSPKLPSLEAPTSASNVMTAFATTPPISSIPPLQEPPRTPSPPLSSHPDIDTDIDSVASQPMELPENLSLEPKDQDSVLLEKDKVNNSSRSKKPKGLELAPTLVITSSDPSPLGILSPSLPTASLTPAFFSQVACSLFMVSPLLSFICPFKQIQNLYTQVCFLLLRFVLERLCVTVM
To be noted: protein: recombinant; tags: N-terminal GST; dsDNA, one strand shown. The procedure, abridged: as §1

The target of the next assay is T4, ETV2 (Homo sapiens, UniProt O00321 1-342).
T4 sequence: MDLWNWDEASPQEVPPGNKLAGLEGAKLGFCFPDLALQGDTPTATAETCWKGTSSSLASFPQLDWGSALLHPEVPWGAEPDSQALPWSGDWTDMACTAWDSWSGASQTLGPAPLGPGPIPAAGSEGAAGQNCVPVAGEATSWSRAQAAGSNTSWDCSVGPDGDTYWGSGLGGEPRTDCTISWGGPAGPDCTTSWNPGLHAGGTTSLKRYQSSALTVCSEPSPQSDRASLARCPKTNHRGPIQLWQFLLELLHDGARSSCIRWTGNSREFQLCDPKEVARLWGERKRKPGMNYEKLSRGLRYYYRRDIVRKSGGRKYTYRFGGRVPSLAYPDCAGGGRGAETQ
The settings on record: protein: recombinant; tags: N-terminal GST; dsDNA, one strand shown. The essentials: as §1

The target of the next assay is T5, ELF3 (Homo sapiens, UniProt P78545 1-371).
T5 sequence: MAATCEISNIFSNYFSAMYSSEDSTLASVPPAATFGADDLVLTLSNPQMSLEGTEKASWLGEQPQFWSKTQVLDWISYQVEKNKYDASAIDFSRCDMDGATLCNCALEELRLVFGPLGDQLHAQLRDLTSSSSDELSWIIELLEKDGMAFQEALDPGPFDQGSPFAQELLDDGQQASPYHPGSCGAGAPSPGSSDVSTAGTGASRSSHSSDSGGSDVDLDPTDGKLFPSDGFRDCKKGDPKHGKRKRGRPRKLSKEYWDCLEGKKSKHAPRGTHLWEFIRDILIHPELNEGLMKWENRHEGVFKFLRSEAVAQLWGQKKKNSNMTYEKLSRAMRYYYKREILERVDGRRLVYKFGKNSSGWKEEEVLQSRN
To be noted: protein: recombinant; tags: N-terminal GST; dsDNA, one strand shown. The procedure, abridged:
as §1

Another assay concerns the target CRX (Homo sapiens, UniProt O43186 1-299). The settings on record: protein: recombinant; tags: N-terminal GST; dsDNA, one strand shown. The procedure, abridged: as §1
A further assay has as its target ETV1 (Homo sapiens, UniProt P50549 1-477). To be noted: protein: recombinant; tags: N-terminal GST; dsDNA, one strand shown. The essentials:
as §1

The next assay deals with T6, ERF (Homo sapiens, UniProt P50548 1-548).
T6 sequence: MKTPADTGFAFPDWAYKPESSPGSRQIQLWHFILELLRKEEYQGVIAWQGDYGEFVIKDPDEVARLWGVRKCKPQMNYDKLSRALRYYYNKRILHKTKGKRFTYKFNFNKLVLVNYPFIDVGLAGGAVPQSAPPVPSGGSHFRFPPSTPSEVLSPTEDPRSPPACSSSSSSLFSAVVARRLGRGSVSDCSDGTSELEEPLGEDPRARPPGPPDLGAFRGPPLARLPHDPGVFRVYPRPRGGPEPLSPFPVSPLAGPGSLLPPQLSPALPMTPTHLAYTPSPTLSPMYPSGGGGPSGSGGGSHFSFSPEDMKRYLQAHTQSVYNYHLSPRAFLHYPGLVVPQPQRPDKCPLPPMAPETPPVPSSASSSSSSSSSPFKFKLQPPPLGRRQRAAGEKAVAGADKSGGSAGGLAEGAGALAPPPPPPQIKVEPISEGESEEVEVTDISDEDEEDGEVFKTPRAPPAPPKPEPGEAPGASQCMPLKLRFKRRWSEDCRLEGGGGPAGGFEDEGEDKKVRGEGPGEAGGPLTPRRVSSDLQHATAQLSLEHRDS
The settings on record: protein: recombinant; tags: N-terminal GST; dsDNA, one strand shown. The procedure, abridged: as §1

For a further assay, the target named is T7, ETV3L (Homo sapiens, UniProt Q6ZN32 1-361).
T7 sequence: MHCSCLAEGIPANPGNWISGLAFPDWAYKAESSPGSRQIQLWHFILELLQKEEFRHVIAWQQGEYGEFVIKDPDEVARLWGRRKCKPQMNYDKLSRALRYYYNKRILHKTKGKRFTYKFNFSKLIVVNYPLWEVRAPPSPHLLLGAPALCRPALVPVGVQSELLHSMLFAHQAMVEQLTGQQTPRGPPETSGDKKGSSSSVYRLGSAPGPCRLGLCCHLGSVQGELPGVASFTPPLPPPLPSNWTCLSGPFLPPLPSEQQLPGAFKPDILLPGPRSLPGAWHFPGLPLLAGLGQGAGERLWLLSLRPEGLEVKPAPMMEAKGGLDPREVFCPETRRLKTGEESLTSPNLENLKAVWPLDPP
The settings on record: protein: recombinant; tags: N-terminal GST; dsDNA, one strand shown. The essentials: as §1

Another assay addresses T8, ETS2 (Homo sapiens, UniProt P15036 1-469).
T8 sequence: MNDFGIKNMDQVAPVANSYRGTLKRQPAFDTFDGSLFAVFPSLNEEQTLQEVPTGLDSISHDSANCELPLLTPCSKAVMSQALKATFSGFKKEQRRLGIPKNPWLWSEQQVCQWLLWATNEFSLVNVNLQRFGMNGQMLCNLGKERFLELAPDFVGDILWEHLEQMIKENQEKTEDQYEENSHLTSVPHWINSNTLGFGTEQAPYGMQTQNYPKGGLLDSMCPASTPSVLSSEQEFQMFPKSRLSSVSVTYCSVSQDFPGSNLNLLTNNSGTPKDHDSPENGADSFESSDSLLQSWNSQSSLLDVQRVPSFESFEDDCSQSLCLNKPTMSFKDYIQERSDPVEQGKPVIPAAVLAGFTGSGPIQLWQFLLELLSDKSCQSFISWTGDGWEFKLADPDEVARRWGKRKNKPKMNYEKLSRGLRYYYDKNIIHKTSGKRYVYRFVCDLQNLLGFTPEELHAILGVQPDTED
To be noted: protein: recombinant; tags: N-terminal GST; dsDNA, one strand shown. The procedure, abridged:
as §1

The target in a further assay is T9, SPDEF (Homo sapiens, UniProt O95238 1-335).
T9 sequence: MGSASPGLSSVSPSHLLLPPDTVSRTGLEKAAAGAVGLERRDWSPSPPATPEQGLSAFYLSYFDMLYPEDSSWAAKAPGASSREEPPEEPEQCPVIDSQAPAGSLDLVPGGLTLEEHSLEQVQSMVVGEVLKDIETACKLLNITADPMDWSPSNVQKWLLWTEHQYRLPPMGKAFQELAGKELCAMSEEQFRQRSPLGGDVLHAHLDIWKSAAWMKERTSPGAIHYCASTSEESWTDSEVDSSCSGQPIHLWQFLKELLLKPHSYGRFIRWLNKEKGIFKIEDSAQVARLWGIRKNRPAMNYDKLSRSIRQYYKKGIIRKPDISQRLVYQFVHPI
To be noted: protein: recombinant; tags: N-terminal GST; dsDNA, one strand shown. The essentials: as §1

For another assay, the target named is T10, ETV7 (Homo sapiens, UniProt Q9Y603 1-341).
T10 sequence: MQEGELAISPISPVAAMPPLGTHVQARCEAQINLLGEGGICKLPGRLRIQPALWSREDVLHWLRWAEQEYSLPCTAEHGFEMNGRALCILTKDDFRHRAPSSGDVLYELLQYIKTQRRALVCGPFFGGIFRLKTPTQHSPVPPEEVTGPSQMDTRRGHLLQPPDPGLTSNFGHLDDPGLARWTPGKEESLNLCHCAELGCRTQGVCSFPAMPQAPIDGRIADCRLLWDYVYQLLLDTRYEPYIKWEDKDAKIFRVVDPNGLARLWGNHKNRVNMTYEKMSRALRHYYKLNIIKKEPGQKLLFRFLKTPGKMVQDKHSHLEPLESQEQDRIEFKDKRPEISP
To be noted: protein: recombinant; tags: N-terminal GST; dsDNA, one strand shown. The procedure, abridged: as §1

A further assay addresses T11, ELF5 (Homo sapiens, UniProt Q9UKW6-2 1-255).
T11 sequence: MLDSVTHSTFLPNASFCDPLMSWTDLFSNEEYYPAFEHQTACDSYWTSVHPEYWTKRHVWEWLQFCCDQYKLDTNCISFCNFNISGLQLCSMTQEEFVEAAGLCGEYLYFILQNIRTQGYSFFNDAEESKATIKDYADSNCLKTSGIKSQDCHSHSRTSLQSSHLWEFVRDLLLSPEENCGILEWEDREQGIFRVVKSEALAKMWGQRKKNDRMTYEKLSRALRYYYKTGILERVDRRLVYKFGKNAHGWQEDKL
The settings on record: protein: recombinant; tags: N-terminal GST; dsDNA, one strand shown. The essentials:
as §1

The next assay deals with T12, ETV3 (Homo sapiens, UniProt P41162-2 1-143).
T12 sequence: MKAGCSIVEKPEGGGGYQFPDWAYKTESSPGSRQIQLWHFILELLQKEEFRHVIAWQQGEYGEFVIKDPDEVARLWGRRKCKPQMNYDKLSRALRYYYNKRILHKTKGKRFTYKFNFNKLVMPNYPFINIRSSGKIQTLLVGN
The settings on record: protein: recombinant; tags: N-terminal GST; dsDNA, one strand shown. The essentials:
as §1

The target of another assay is ETV6 (Homo sapiens, UniProt P41212 1-452). The settings on record: protein: recombinant; tags: N-terminal GST; dsDNA, one strand shown. The procedure, abridged: as §1
Sequence of ETV6 (P41212 whole entry): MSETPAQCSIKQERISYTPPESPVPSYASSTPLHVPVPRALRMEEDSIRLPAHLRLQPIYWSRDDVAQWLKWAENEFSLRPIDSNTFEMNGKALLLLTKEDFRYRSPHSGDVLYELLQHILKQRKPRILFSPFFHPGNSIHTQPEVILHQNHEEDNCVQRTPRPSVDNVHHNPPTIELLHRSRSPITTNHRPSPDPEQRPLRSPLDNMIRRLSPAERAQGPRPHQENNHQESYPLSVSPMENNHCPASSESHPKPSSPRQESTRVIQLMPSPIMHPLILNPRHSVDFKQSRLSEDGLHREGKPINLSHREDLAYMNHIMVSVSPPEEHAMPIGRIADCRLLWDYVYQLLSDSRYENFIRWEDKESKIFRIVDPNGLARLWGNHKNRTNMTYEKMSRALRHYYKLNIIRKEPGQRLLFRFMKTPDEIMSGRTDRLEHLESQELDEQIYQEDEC

Sequence of ETV5 (P41161 whole entry): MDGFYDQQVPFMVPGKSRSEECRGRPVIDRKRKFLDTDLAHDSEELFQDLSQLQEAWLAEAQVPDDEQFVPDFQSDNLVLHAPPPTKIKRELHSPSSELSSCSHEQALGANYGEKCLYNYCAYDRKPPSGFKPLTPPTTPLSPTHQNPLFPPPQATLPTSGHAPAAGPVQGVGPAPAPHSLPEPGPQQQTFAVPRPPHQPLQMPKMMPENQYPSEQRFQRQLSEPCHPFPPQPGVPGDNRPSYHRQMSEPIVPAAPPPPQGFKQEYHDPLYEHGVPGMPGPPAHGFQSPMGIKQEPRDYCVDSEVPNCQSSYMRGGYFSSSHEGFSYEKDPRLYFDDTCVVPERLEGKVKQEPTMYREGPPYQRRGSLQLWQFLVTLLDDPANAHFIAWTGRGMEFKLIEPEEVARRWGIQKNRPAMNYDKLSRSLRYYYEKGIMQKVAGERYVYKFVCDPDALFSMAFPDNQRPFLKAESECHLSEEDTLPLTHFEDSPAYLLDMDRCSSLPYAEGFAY
Sequence of HSF1 (Q00613 whole entry): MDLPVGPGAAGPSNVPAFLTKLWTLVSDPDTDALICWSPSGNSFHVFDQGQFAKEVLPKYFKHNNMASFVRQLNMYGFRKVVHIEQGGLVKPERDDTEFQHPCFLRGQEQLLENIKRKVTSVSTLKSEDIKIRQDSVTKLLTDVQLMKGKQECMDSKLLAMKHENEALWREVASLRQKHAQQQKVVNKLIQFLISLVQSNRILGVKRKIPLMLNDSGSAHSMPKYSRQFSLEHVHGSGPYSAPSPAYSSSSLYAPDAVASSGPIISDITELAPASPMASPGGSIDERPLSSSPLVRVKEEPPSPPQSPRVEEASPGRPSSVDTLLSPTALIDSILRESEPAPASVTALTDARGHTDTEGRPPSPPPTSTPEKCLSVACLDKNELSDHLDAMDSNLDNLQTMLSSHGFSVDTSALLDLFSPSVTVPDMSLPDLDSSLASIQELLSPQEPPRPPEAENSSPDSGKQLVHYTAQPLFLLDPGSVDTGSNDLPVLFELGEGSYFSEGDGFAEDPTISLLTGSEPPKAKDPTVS
Sequence of ELF4 (Q99607 whole entry): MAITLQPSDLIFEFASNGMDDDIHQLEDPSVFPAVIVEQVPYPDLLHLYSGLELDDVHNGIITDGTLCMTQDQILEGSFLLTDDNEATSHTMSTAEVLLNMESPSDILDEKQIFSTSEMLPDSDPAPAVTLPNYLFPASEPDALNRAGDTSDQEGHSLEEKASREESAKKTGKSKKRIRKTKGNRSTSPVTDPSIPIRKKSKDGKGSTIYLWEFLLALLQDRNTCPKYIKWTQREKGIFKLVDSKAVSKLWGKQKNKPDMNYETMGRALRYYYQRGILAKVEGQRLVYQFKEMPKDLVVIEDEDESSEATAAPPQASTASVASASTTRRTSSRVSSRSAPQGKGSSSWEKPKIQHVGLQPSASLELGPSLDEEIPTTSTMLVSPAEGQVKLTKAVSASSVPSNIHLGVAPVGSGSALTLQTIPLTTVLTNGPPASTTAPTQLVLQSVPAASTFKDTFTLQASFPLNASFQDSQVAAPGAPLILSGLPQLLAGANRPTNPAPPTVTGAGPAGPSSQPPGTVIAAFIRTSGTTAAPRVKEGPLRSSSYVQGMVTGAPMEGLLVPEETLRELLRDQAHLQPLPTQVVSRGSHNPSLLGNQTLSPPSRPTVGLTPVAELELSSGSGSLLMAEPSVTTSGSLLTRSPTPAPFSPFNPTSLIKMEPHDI
Sequence of ETV1 (P50549 whole entry): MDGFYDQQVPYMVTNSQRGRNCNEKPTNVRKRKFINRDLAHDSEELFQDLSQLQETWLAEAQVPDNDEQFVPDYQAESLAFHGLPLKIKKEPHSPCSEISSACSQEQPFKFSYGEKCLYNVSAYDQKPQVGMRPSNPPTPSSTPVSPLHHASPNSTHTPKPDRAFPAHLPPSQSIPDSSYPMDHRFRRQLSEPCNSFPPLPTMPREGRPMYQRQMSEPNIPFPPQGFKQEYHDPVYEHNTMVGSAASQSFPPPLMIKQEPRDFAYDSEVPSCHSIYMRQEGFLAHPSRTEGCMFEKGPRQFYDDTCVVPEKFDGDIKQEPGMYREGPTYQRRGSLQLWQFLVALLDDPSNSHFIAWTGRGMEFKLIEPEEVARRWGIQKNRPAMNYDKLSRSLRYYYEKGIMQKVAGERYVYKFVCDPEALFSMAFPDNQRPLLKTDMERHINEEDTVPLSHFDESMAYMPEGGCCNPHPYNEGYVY
Sequence of CRX (O43186 whole entry): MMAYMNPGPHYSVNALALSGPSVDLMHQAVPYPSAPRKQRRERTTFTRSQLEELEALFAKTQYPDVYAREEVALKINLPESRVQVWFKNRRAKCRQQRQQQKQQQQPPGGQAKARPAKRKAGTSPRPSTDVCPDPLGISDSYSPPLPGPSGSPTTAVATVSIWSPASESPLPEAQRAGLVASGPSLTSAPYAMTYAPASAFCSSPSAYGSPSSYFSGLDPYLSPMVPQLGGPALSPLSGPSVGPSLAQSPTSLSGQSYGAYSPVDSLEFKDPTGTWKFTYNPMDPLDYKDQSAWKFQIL

For CTGCCT, the binding signal was 1.2 fold enrichment (6-mer frequency, TF over GST control) with FEV; 1.18 fold enrichment (6-mer frequency, TF over GST control) in the assay with ETV5; 1.13 fold enrichment (6-mer frequency, TF over GST control) with HSF1; 1.07 fold enrichment (6-mer frequency, TF over GST control) with SPIC; 1.21 fold enrichment (6-mer frequency, TF over GST control) with ELF4; 1.14 fold enrichment (6-mer frequency, TF over GST control) in the assay with ELK4. Further, the binding signal is 1.15 fold enrichment (6-mer frequency, TF over GST control) with ETV2; 1.17 fold enrichment (6-mer frequency, TF over GST control) in the assay with ELF3; 1.11 fold enrichment (6-mer frequency, TF over GST control) with CRX; 1.24 fold enrichment (6-mer frequency, TF over GST control) with ETV1; 1.23 fold enrichment (6-mer frequency, TF over GST control) with ERF; 1.26 fold enrichment (6-mer frequency, TF over GST control) with ETV3L. In addition, the binding signal with ETS2 was 1.16 fold enrichment (6-mer frequency, TF over GST control); in the assay with SPDEF, 1.31 fold enrichment (6-mer frequency, TF over GST control); with ETV7 it was 1.36 fold enrichment (6-mer frequency, TF over GST control); in the assay with ELF5, 1.29 fold enrichment (6-mer frequency, TF over GST control); with ETV3, 1.23 fold enrichment (6-mer frequency, TF over GST control); with ETV6, 1.31 fold enrichment (6-mer frequency, TF over GST control).

Values taken from paper PMC7862700, “An all-to-all approach to the identification of sequence-specific readers for epigenetic DNA modifications on cytosine”.
